From PubChem BioAssay (NCATS)
Where “and” joins values, the source holds several entries; their conditions need not be identical. Identical values can stand only once. Results filed as inconclusive are left out. Unmarked numbers belong to inactive results. Calls of active or inactive are those of the source. Calls come from the whole dose curve; as a rule, active = well fitted cell-killing curve with a large enough effect; inconclusive = small, poorly fitted or top-dose-only effect; inactive = flat fitted curve, though single readings scatter.

Test: Cellular viability qHTS for adrenocortical cancer (ACC) cell line SW-13 (AID 1963989); note: nearly all actives have a fitted effect of over 65% in size;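 for activity (max response): cells grown in serum-free medium with ITS supplement; % is set by controls: 0 for no effect and ±100 for the full control effect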
Settings: SW-13 ACC cells viability, CellTiter-Glo, 48 h; activity (max response): active compounds read low
Outline: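 IC50 and maximal-response values come from four-parameter logistic fits of titration data. SW-13 cells in serum-free medium received compounds (up to 46 uM final) for 48 h before CellTiter-Glo luminescence.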
Potency is the fitted concentration of half-maximal effect.

Compound	activity (max response)	Potency
CN(C)C(=O)Oc1ccc[n+](C)c1	13.3%	
C[N+]1(C)[C@@H]2CC(OC(=O)[C@H](CO)c3ccccc3)C[C@H]1[C@@H]1O[C@@H]12 (stereo not given in full)	8.81% and 11.1%	
NS(=O)(=O)c1ccc(Cl)c(S(N)(=O)=O)c1	-3.32%	
Cc1cc(-n2nc3ccc(Cl)cc3n2)c(O)c(C(C)(C)C)c1	9.75%	
COc1cc2nc(-c3cc(F)ccc3O)nc(N[C@@H]3CNC[C@H]3C(C)(C)O)c2cc1OC		6.31 µM (active)
CCN(CC)CC(=O)Oc1ccc(NC(C)=O)cc1	13.2%	
CCCCNC(=O)NS(=O)(=O)c1ccc(N)cc1	0.545%	
CCOC(=O)[C@H](CCc1ccccc1)N[C@@H](C)C(=O)N1C(=O)N(C)C[C@H]1C(=O)O	5.98%	
Cc1ncc([N+](=O)[O-])n1C	9.67%	
Cc1ccc(-c2ccc3ncc4c(c3n2)n(C2CCN(C(=O)[C@H](C)O)CC2)c(=O)n4C)cn1		0.794 µM (active)
NC(=O)N1c2ccccc2C=Cc2ccccc21	8.83%	
COC(=O)c1nc(Cl)c(Cl)nc1N		8.2 µM (active)
CCN(CC)CCN	6.69%	
Cc1cccc(Oc2cnc(=O)[nH]c2)c1	6.68%	
O=S(=O)(O)c1ccc(O)cc1	11.9%	
O=C(O)CCCC[P+](c1ccccc1)(c1ccccc1)c1ccccc1	2%	
NS(=O)(=O)Cc1noc2ccccc12	1.85%	
CCCCCCCCCCCCCCCCCC(=O)O	18.1%	
CCN(CC)C(=O)C1CN2CCc3cc(OC)c(OC)cc3C2CC1OC(C)=O (stereo not given)	-2.45%	
CC(=O)N[C@@H](Cc1ccc(O)cc1)C(=O)O	-8.88%	

Compound	activity (max response)	Potency
C[C@@H](N)C(=O)O	1.67%	
CCCNC(C)C(=O)Nc1ccccc1C (stereo not given)	8.91%	
Cc1c(C)c2c(c(C)c1OC(=O)c1cccnc1)CC[C@@](C)(CCC[C@H](C)CCC[C@H](C)CCCC(C)C)O2	-0.414%	
CC(=O)OC(C)C[N+](C)(C)C (stereo not given)	-1.07%	
O=C(O)CC1CCC(c2ccc(-c3ccc(Nc4ccc(C(F)(F)F)nc4)cn3)cc2)CC1 (stereo not given)	-23.1%	
COC(=O)c1cc(Cl)c(NC(C)=O)cc1OC	11.7%	
C#CCN(C)Cc1ccccc1	11.7%	
C=C(C)C(=O)OCC(O)CO (stereo not given)	-4.84%	
CC(=O)N[C@@H](CCC(=O)O)C(=O)O	10.8%	
CC1(C)OC[C@@H](COC(=O)CCc2ccc(OC[C@@H](O)CNCCNC(=O)N3CCOCC3)cc2)O1	-0.309%	
CC(=O)N(CC(=O)N(C)C)c1ccccc1	-5.65%	
Cn1ncc(Cl)c1-c1cc(C(=O)NC(CN)Cc2ccc(F)c(F)c2)oc1Cl (stereo not given)		28.2 µM (active)
Nc1ccc(/C=C/c2ccc(N)cc2S(=O)(=O)O)c(S(=O)(=O)O)c1	11.4%	
c1ccc2c(CC3=NCCN3)cccc2c1	1.1%	
CCCCCCCCCCCCCCCC(=O)O	8.9%	
CN1[C@@H]2CC[C@H]1CC(OC(=O)C(O)c1ccccc1)C2 (stereo not given in full)	7.83%	
CCCCCC(C)N (stereo not given)	17.9%	
C[C@H]1O[C@@H](O[C@H]2CC[C@@]3(C)[C@H](CC[C@@H]4[C@@H]3C[C@@H](O)[C@]3(C)[C@@H](C5=CC(=O)OC5)CC[C@]43O)C2)C[C@H](O)[C@@H]1O[C@H]1C[C@H](O)[C@H](O[C@H]2C[C@H](O)[C@H](O[C@@H]3O[C@H](CO)[C@@H](O)[C@H](O)[C@H]3O)[C@@H](C)O2)[C@@H](C)O1		0.082 µM (active)
CC(=O)OCC(=O)[C@@]12N=C(C)O[C@@H]1C[C@H]1[C@@H]3CCC4=CC(=O)C=C[C@]4(C)[C@H]3[C@@H](O)C[C@@]12C	11.7% and 0.528%	
O=C(O)c1ccc(OCCN2CCCCC2)cc1	10.8%	

Test: Cellular viability qHTS for adrenocortical cancer (ACC) cell line NCI-H295R (AID 1963990); note: nearly all actives have a fitted effect of over 60% in size;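 for activity change, negative = viability loss: 0% = DMSO only wells and -100% = full killing with cytotoxic reference compound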
Settings: CellTiter-Glo ATP luminescence, 48 h; series mostly up to 46.1 µM; activity change, negative = viability loss: at the top concentration
Outline: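 Adrenocortical carcinoma cells, suspended at 300 000 cells/mL in serum-free DMEM plus ITS, rested overnight before pin transfer of compound. After two days' incubation, ATP-dependent luminescence was recorded and curve-fitted.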

Compound	activity change, negative = viability loss	Potency
CN(C)C(=O)Oc1ccc[n+](C)c1	-0.744%	
C[N+]1(C)[C@@H]2CC(OC(=O)[C@H](CO)c3ccccc3)C[C@H]1[C@@H]1O[C@@H]12 (stereo not given in full)		inactive
NS(=O)(=O)c1ccc(Cl)c(S(N)(=O)=O)c1	14.8%	
Cc1cc(-n2nc3ccc(Cl)cc3n2)c(O)c(C(C)(C)C)c1	-0.369%	
COc1cc2nc(-c3cc(F)ccc3O)nc(N[C@@H]3CNC[C@H]3C(C)(C)O)c2cc1OC		6.31 µM (active)
CCN(CC)CC(=O)Oc1ccc(NC(C)=O)cc1	-2.58%	
CCCCNC(=O)NS(=O)(=O)c1ccc(N)cc1	-11.1%	
CCOC(=O)[C@H](CCc1ccccc1)N[C@@H](C)C(=O)N1C(=O)N(C)C[C@H]1C(=O)O	-9.15%	
Cc1ncc([N+](=O)[O-])n1C	-1.09%	
Cc1ccc(-c2ccc3ncc4c(c3n2)n(C2CCN(C(=O)[C@H](C)O)CC2)c(=O)n4C)cn1		0.141 µM (active)
NC(=O)N1c2ccccc2C=Cc2ccccc21	14%	
COC(=O)c1nc(Cl)c(Cl)nc1N		0.103 µM (active)
CCN(CC)CCN	13.1%	
Cc1cccc(Oc2cnc(=O)[nH]c2)c1	-7.5%	
O=S(=O)(O)c1ccc(O)cc1	2.46%	
O=C(O)CCCC[P+](c1ccccc1)(c1ccccc1)c1ccccc1	-16.1%	
NS(=O)(=O)Cc1noc2ccccc12	0.682%	
CCCCCCCCCCCCCCCCCC(=O)O	-1.11%	
CCN(CC)C(=O)C1CN2CCc3cc(OC)c(OC)cc3C2CC1OC(C)=O (stereo not given)	3.43%	
CC(=O)N[C@@H](Cc1ccc(O)cc1)C(=O)O	-5.13%	

Compound	activity change, negative = viability loss	Potency
C[C@@H](N)C(=O)O	7.05%	
CCCNC(C)C(=O)Nc1ccccc1C (stereo not given)	-12.4%	
Cc1c(C)c2c(c(C)c1OC(=O)c1cccnc1)CC[C@@](C)(CCC[C@H](C)CCC[C@H](C)CCCC(C)C)O2	-3.23%	
CC(=O)OC(C)C[N+](C)(C)C (stereo not given)	1.32%	
O=C(O)CC1CCC(c2ccc(-c3ccc(Nc4ccc(C(F)(F)F)nc4)cn3)cc2)CC1 (stereo not given)	-8.83%	
COC(=O)c1cc(Cl)c(NC(C)=O)cc1OC	-13.6%	
C#CCN(C)Cc1ccccc1	2.88%	
C=C(C)C(=O)OCC(O)CO (stereo not given)	-24.2%	
CC(=O)N[C@@H](CCC(=O)O)C(=O)O	1.14%	
CC1(C)OC[C@@H](COC(=O)CCc2ccc(OC[C@@H](O)CNCCNC(=O)N3CCOCC3)cc2)O1	-3.58%	
CC(=O)N(CC(=O)N(C)C)c1ccccc1	-9.29%	
Cn1ncc(Cl)c1-c1cc(C(=O)NC(CN)Cc2ccc(F)c(F)c2)oc1Cl (stereo not given)		3.16 µM (active)
Nc1ccc(/C=C/c2ccc(N)cc2S(=O)(=O)O)c(S(=O)(=O)O)c1	-9.73% [at 0.587 µM]	
c1ccc2c(CC3=NCCN3)cccc2c1	-0.309%	
CCCCCCCCCCCCCCCC(=O)O	9.76%	
CN1[C@@H]2CC[C@H]1CC(OC(=O)C(O)c1ccccc1)C2 (stereo not given in full)	-1.48%	
CCCCCC(C)N (stereo not given)	-19.1%	
C[C@H]1O[C@@H](O[C@H]2CC[C@@]3(C)[C@H](CC[C@@H]4[C@@H]3C[C@@H](O)[C@]3(C)[C@@H](C5=CC(=O)OC5)CC[C@]43O)C2)C[C@H](O)[C@@H]1O[C@H]1C[C@H](O)[C@H](O[C@H]2C[C@H](O)[C@H](O[C@@H]3O[C@H](CO)[C@@H](O)[C@H](O)[C@H]3O)[C@@H](C)O2)[C@@H](C)O1		0.164 µM (active)
CC(=O)OCC(=O)[C@@]12N=C(C)O[C@@H]1C[C@H]1[C@@H]3CCC4=CC(=O)C=C[C@]4(C)[C@H]3[C@@H](O)C[C@@]12C		inactive
O=C(O)c1ccc(OCCN2CCCCC2)cc1	-8.74%	
